From PubChem BioAssay
Only some compounds are listed: those with a hit (about 8.1% of all), similar ones and a draw of the others.
Epigenetic derep: Quantitative High-Throughput Screen for Regulators of Epigenetic Control | murine LDR cells, GFP reporter derepression, 30 h | Potency, µM (series often up to 53.9 µM), inactives show at the top dose GFP activation, most hits filed as activators | actives 0.2% (n = 280,000); note: % of control where 0% means no effect; nearly all actives have a fitted effect of over 60% in size
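Derepression of a silenced CMV-GFP reporter in murine LDR cells is scored by enumerating GFP-positive cells with a laser-scanning microplate cytometer after 30 hours of treatment at 37 C.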
RORgamma inh: qHTS for inhibitors of ROR gamma transcriptional activity | Drosophila S2 Gal4-RORgamma UAS-luciferase reporter, 20 h | Potency, µM (highest dose often 53.6 µM), inactives show top-dose activity change, negative = inhibition, most hits filed as inhibitors | actives 5.4% (n = 310,000); note: % is set by controls: 0 for no effect and ±100 for the full control effect; nearly all actives have a fitted effect of over 60% in size
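In this cell-based reporter format, copper sulfate (700 uM final) drives Gal4–ROR gamma fusion expression from a metallothionein promoter in Drosophila Schneider cells; compounds preincubated 1 hr, reporter read after 20 hr at ambient temperature.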
Gal4-VP16 FLuc: VP16 counterscreen qHTS for inhibitors of ROR gamma transcriptional activity | Potency, µM (series often up to 53.6 µM), without a hit: top-dose activity, negative = inhibition, actives largely listed as inhibitors | actives 3.5% (n = 310,000) | Drosophila S2 Gal4-VP16 UAS-luciferase, luminescence, 20 h;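 note: Gal4-VP16 expression switched on by copper sulfate through the metallothionein promoter; % is set by controls: 0 for no effect and ±100 for the full control effect; nearly all actives have a fitted effect of over 50% in size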
PINK1 expr mod: A Quantitative High throughput Screen to Identify Chemical Modulators of PINK1 Expression. AID 624263, 2012. Potency, µM (series often up to 76.6 µM), without a hit: at the top dose activation (PINK1 increase), usual class: activators. actives 0.2% (n = 410,000). PINK1 immunofluorescence, high-content cytometry, 24 h; active = well fitted activation curve with a large enough effect; inconclusive = small, poorly fitted or top-dose-only effect; cell line not stated here; note: % of control where 0% means no effect; nearly all actives have a fitted effect of over 65% in size
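Readout is PINK1 immunofluorescence, quantified alongside mitochondrial, cell and nuclear markers by laser-scanning microplate cytometry. Cells from a stable line were exposed to compound titrations (5 concentrations) for 24 hours, with CCCP controls.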
ClpP mod: qHTS Assay for Activators of ClpP; ATP-dependent Clp protease proteolytic subunit (Bacillus subtilis (strain 168)), P80244; purified B. subtilis ClpP, FRET peptide cleavage, 20 min; Potency, µM (titrated, usually from 57.5 µM), for the others: top-dose activity change, negative = active; actives 1.9% (n = 340,000); AID 651965, 2013; active = well fitted falling curve with a large enough effect; inconclusive = small, poorly fitted or top-dose-only effect; inactive = no such curve, though single readings can be large or run the other way; note: the source files actives as falling curves though it sought activators and does not explain the sign; nearly all actives have a fitted effect of over 65% in size
Target sequence (P80244 whole entry, looked up): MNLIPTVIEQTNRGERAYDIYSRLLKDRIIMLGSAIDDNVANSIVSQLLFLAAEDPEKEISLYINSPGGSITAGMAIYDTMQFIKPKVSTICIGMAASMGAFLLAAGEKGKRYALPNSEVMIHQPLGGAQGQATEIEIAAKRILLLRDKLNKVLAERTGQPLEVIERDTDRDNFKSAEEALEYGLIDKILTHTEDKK
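Purified B. subtilis ClpP, 10 microg/mL final in Tris/HCl pH8 with KCl, BSA, glycerol and Tween-20, cleaved an Abz/nitrotyrosine-quenched decapeptide. Fluorescence (ex 320, em 430) was read at 0 and 20 min at room temperature. Delta was normalized to 5.8 microM ADEP and DMSO/no-enzyme controls.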
Sfp PPTase inh: qHTS Assay for Inhibitors of Bacillus subtilis Sfp phosphopantetheinyl transferase (PPTase). actives 3.5% (n = 310,000). Potency, µM, for inactives: largest response in the series, negative = inhibition, hits mostly inhibitors. Biochemical Sfp PPTase activity, qHTS. AID 1490, 2009;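 note: the enzyme is Sfp with the accession as filed and its product quenches rhodamine fluorescence; 0% = enzyme reaction without inhibitor and -100% = no enzyme wells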
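Buffer: 50 mM Hepes-Na pH 7.6, 10 mM MgCl2, 0.01% Nonidet P-40, 0.01% BSA. Enzyme 15 nM, pre-exposed to compound 15 min; substrates then added and fluorescence change tracked over 30 min.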
* hit, by the source's call; ? = inconclusive; . = no result shown; [ ] = remark or other dose. Unless noted, calls come from the whole dose curve; as a rule, active = well fitted curve in the direction sought with a large enough effect; inconclusive = small, poorly fitted or top-dose-only effect, or another doubt; inactive = no such curve, though single readings can be large; an effect the other way counts as inactive or inconclusive. Potency is the fitted concentration of half-maximal effect.

SMILES | Epigenetic derep | RORgamma inh | Gal4-VP16 FLuc | PINK1 expr mod | ClpP mod | Sfp PPTase inh
O=[N+]([O-])c1cccc(S(=O)(=O)Nc2nc3ccccc3nc2Nc2cccc(S(=O)(=O)N3CCCCC3)c2)c1 | -1% | ? | 11µM* | ? | -1% | -29%
Cn1c(SCC(=O)Nc2cccc(F)c2)nnc1-c1cccnc1 | -1% | 14% | -1% | -1% | -1% | 4%
Cc1ccc(/C=C/c2nc3ccccc3s2)s1 | 0% | ? | 10µM* | 0% | -7% | -7%
CC(CCc1ccccc1)NC(=O)Cn1c(=O)nc(-c2ccccc2)c2cc(Cl)ccc21 (stereo unspecified) | -2% | . | . | 2% | 0% | .
CCOC(=O)c1ccc(COc2ccc(C(C)C)cc2)o1 | -1% | -38% | -10% | 1% | . | 1%
CCCOc1ccccc1NC(=O)/C=C/C(N)=O | 1% | 4µM* | 4.5µM* | 2%[38.3 µM] | 1% | -25%
CSc1nc2nc(C(F)(F)F)cc(-c3ccccc3)n2n1 | 0% | ? | 18% | 1% | 32µM* | 0%
O=C(Nc1nc2ccccc2s1)c1ccccc1[N+](=O)[O-] | . | ? | 20% | 6% | 2% | -3%
COc1ccc(OC)c(S(=O)(=O)ON2C(=O)c3ccccc3C2=O)c1 | . | 5.6µM* | 7.9µM* | 7% | . | -101%
Nc1nc2c(F)cccc2s1 | 0% | 21% | -4% | 1% | -1% | 18%
Cc1cccc(OC(=O)CSc2nnc(CNC(=O)c3ccccc3)o2)c1C | -2% | . | . | 2% | -3% | .
CCCC(=O)NC(=S)Nc1cccc(Cl)c1N1CCCCC1 | -1% | 0.63µM* | 1µM* | 26%[38.3 µM] | 1% | 15%
CCCn1c(CCC(=O)O)ccc1-c1cccs1 | 0% | ? | ? | 0% | 25µM* | 25µM*
Cc1ccc(NC(=O)CC2Nc3cc(C)c(C)cc3NC2=O)c(C)c1 (stereo unspecified) | -1% | . | . | 1% | -14% | .
NC(=O)c1ccccc1NC(=S)NC(=O)CCc1ccccc1 | 4% | ? | 13% | 8% | -5% | 28µM*
COc1ccnc(NCc2cccc(C(F)(F)F)c2)c1C#N | 1% | -15% | -2% | 14%[38.3 µM] | ? | 16%
O=C(N/N=C/c1ccncc1)c1cccs1 | . | -2% | ? | -1% | 0% | 17%
COc1cc(C(CC(=O)NCc2ccccc2Cl)N2Cc3ccccc3C2=O)cc(OC)c1OC (stereo unspecified) | 4% | . | . | -4% | -2% | .
COc1ccc(-n2c(-c3ccc(C)cc3)cc3c2CC(C)(C)CC3=O)c(OC)c1 | 2% | . | . | 3% | ? | .
Cc1cc(/C=C2\SC(N)=NC2=O)c(C)n1-c1ccccc1 | -1% | -10% | -22% | 0% | 0% | 50µM*
CC(=O)c1ccc(-c2ccc(C(=O)Nc3nc(-c4ccccn4)cs3)o2)cc1 | . | . | . | ? | 4% | .
COc1cc(N=c2ssnc2Cl)c(OC)cc1Cl | 12% | ? | 25µM* | 2% | 1% | 10µM*
COC(=O)c1c(NC(=O)Cn2cc([N+](=O)[O-])cn2)sc2c1CCC2 | -1% | 18% | -5% | 6% | 13µM* | 9%
Cc1ccc(NC(=O)Cn2nnnc2-c2ccccc2N)cc1 | 0% | . | . | 1% | -1% | .
Cc1ccc(-c2noc(N=O)c2NO)cc1 | ? | 0.71µM* | 0.63µM* | -1% | . | 19%
